In PubChem BioAssay:
Activity calls are given as the source filed them.

Legend:
[1] = tested on: Plasmodium falciparum Sir2 (PF13_0152, Sir2A); test: Plasmodium falciparum Sir2A binding compounds – biochemical, small-molecule microarray, 635 nm fluorescence, primary screen (AID 1098); settings: fluorescence 635 nm, higher = more signal;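 further: score merges spot fluorescence intensity with its signal-to-noise ratio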
[2] = probe aDKK1 binding to arrayed compounds – biochemical, biotinylated probe, 635/667 nm fluorescence, primary screen (AID 1099); settings: small-molecule microarray, higher = more signal;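 further: score merges 667nm spot fluorescence with signal to noise across triplicate slides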
[3] = probe aCHRDL2 binding to arrayed compounds – biochemical, biotinylated probe, 635/667 nm fluorescence, primary screen (AID 1100); settings: small-molecule microarray, higher = more signal
[4] = change in splice reporter luminescence, either direction, cell-based, HEK293, spliceosome inhibition project, primary screen (AID 1101); settings: HEK293 splicing luciferase reporter, 24 h, higher = more signal, called active from +8 up or from −8 down;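 further: HEK293 cells carrying a splicing-competent luciferase reporter gene; test concentration not given here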
[5] = target: Fibroblast growth factor 10 (Homo sapiens) (UniProt O15520); test: compounds binding fibroblast growth factor 10 – biochemical, small-molecule microarray, 635 nm fluorescence, primary screen (AID 1102); settings: FGF10 binding, fluorescence 635 nm, higher = more signal
Sequence of Fibroblast growth factor 10 (Homo sapiens) (O15520 whole entry, looked up): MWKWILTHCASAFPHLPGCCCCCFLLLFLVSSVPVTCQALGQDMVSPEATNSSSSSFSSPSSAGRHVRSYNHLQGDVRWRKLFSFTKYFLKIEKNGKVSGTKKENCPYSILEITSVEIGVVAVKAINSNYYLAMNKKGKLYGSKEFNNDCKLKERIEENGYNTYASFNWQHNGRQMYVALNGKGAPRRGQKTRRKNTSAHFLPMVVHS

[6] = tested on: glycogen synthase kinase-3 (GSK3A per assay name; protocol says GSK3B); test: compounds binding glycogen synthase kinase-3 – biochemical, small-molecule microarray, 635 nm fluorescence, GSK3A, primary screen (AID 1103); settings: fluorescence 635 nm, higher = more signal; further: the record names both GSK3A and GSK3B
[7] = target: Epidermal growth factor receptor (Homo sapiens) (UniProt P00533); test: compounds binding epidermal growth factor receptor – biochemical, small-molecule microarray, 635 nm fluorescence, primary screen (AID 1104); settings: EGFR binding, higher = more signal;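 further: score merges 667 nm emission intensity with spot signal to noise over triplicate slides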
Sequence of Epidermal growth factor receptor (Homo sapiens) (P00533 whole entry, looked up): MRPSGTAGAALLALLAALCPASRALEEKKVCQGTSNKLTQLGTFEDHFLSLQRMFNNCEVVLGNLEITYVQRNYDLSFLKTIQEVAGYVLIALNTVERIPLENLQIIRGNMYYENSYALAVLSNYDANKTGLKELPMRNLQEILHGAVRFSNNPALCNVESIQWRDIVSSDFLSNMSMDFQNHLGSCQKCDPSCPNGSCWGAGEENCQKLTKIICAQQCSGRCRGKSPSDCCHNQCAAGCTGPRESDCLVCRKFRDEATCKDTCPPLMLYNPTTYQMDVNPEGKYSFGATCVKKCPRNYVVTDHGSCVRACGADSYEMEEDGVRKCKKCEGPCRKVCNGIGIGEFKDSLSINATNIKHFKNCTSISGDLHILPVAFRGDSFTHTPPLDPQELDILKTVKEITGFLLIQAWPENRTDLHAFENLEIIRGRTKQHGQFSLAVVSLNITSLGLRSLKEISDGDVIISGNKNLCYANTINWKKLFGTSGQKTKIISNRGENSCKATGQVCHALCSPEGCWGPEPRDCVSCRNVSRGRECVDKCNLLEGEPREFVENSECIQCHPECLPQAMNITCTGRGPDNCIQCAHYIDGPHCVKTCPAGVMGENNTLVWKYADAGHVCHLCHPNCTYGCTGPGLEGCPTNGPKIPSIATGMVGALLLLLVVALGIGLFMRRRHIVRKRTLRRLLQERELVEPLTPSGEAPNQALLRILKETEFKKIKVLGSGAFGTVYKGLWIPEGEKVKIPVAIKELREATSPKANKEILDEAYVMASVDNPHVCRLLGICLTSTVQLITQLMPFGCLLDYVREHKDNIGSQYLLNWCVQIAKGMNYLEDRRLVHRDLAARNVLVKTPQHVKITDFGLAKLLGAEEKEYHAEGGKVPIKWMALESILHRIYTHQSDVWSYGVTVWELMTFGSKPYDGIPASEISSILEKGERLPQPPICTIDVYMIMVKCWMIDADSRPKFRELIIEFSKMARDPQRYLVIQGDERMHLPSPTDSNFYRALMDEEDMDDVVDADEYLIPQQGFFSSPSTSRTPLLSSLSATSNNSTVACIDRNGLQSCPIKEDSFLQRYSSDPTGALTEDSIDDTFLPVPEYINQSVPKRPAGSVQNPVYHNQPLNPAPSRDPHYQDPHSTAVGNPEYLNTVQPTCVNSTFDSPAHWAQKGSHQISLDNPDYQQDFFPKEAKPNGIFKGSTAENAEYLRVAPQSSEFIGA

[8] = target: Follistatin-related protein 3 (Homo sapiens) (UniProt O95633); test: compounds binding follistatin-related protein 3 – biochemical, small-molecule microarray, 635 nm fluorescence, primary screen (AID 1105); settings: FSTL3 binding, higher = more signal;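 further: score merges emission near 667 nm and signal to noise per printed spot across three slides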
Sequence of Follistatin-related protein 3 (Homo sapiens) (O95633 whole entry, looked up): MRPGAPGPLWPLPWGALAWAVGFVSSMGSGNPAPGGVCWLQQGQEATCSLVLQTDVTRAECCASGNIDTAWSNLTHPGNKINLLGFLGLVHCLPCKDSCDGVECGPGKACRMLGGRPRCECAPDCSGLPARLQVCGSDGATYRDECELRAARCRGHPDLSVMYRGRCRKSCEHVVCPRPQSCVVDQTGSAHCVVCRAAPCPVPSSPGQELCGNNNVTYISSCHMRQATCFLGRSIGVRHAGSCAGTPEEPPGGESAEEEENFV

[9] = target: Dickkopf-related protein 1 (Homo sapiens) (UniProt O94907); test: small molecules binding DKK1 protein – biochemical, small-molecule microarray, 635 nm fluorescence scan, primary screen (AID 1106); settings: higher = more signal;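 further: score merges emission near 667 nm with signal to noise over three replicate slides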
Sequence of Dickkopf-related protein 1 (Homo sapiens) (O94907 whole entry, looked up): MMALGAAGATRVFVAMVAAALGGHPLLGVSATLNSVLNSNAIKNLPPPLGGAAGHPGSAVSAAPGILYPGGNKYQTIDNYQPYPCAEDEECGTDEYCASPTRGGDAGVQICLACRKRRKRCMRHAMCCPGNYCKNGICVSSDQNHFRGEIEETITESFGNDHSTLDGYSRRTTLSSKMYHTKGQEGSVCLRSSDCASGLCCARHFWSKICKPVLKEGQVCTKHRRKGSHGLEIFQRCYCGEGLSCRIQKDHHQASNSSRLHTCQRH

[10] = tested on: Inhibin beta A chain (activin A); test: small molecules binding activin A – biochemical, small-molecule microarray, 635 nm fluorescence scan, primary screen (AID 1107); settings: INHBA, higher = more signal;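 further: mouse activin A protein probed at 4.33 µg/mL on printed slides; score merges bound-protein fluorescence near 667 nm with spot signal-to-noise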
[11] = tested on: Human papillomavirus type 1a protein E7 (residues 44-93); test: small molecules binding HPV E7 44-93 – biochemical, small-molecule microarray, residues 44-93, 635 nm fluorescence, primary screen (AID 1108); settings: fluorescence 635 nm, higher = more signal;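 further: E7 fragment applied at 1 µg/mL in TBST for 1 h at 4 C; score combines spot fluorescence with its signal to noise ratio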
[12] = hepatitis C replication reporter changes, two-sided – Huh7 cells, luciferase reporter, HCV replication inhibitor project, primary screen (AID 1109); settings: Huh7 HCV replicon luciferase reporter, 48 h; higher = more signal;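 further: huh7 hepatoma cells harbouring a luciferase neomycin HCV replicon reporter; luciferase luminescence as measure of HCV replicon replication; test concentration not given here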
[13] = target: Left-right determination factor 2 (Homo sapiens) (UniProt O00292); test: small molecules binding LEFTY2 protein – biochemical, small-molecule microarray, 635 nm fluorescence scan, primary screen (AID 1110); settings: higher = more signal
Sequence of Left-right determination factor 2 (Homo sapiens) (O00292 whole entry, looked up): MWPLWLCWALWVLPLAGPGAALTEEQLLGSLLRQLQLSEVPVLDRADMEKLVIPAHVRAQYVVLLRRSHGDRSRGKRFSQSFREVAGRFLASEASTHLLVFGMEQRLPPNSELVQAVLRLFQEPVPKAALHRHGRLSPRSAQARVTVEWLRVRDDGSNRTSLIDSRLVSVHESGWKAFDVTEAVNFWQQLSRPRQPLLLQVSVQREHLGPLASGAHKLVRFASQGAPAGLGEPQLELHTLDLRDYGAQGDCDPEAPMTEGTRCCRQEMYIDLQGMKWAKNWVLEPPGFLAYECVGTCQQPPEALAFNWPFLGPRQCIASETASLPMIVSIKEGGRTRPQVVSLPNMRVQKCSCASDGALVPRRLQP

[14] = target: Calmodulin-1 (Homo sapiens) (UniProt P0DP23); test: small molecules binding calmodulin-1 with EGTA – biochemical, small-molecule microarray, Cy5-labelled CALM1, profiling panel (AID 1111); settings: Cy5-CALM1 binding fluorescence, higher = more signal;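 further: labelled calmodulin applied in Tris saline Tween buffer holding calcium plus EGTA and DTT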
[15] = target: Calmodulin-1 (Homo sapiens) (UniProt P0DP23); test: small molecules binding Ca-loaded calmodulin-1 – biochemical, small-molecule microarray, Cy5-labelled CALM1, plus calcium, artefact control for SMM control-protein annotation, profiling panel (AID 1112); settings: Cy5-CALM1 binding fluorescence, higher = more signal;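 further: score merges spot fluorescence with signal to noise from triplicate slides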
[16] = probe aWnt5a binding to arrayed compounds – biochemical, biotinylated probe, 635/667 nm fluorescence, primary screen (AID 1113); settings: small-molecule microarray, higher = more signal;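 further: score merges 667 nm fluorescence intensity with signal-to-noise per printed feature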
[17] = probe aShh binding to arrayed compounds – biochemical, biotinylated probe, 635/667 nm fluorescence, primary screen (AID 1114); settings: small-molecule microarray, higher = more signal;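 further: probe is biotin-labelled aShh protein from a stem cell growth factor screen; measures binding of labelled protein to compounds printed on the slide; score merges feature fluorescence at 667 nm with signal-to-noise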
[18] = probe aNog binding to arrayed compounds – biochemical, biotinylated probe, 635/667 nm fluorescence, primary screen (AID 1115); settings: small-molecule microarray, higher = more signal;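 further: probe is biotinylated aNog protein used at 0.15 µg/mL for 1 h at 4 C; z-score combines 667 nm fluorescence of each spot with its signal to noise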
[19] = target: Torsin-1A-interacting protein 1 (Homo sapiens) (UniProt Q5JTV8); test: compound microarray binding of lysate hLAP1 – cell lysate, small-molecule microarray, COS7 lysate, 635/667 nm fluorescence, primary screen (AID 1116); settings: 635 nm fluorescence, higher = more signal
Sequence of Torsin-1A-interacting protein 1 (Homo sapiens) (Q5JTV8 whole entry, looked up): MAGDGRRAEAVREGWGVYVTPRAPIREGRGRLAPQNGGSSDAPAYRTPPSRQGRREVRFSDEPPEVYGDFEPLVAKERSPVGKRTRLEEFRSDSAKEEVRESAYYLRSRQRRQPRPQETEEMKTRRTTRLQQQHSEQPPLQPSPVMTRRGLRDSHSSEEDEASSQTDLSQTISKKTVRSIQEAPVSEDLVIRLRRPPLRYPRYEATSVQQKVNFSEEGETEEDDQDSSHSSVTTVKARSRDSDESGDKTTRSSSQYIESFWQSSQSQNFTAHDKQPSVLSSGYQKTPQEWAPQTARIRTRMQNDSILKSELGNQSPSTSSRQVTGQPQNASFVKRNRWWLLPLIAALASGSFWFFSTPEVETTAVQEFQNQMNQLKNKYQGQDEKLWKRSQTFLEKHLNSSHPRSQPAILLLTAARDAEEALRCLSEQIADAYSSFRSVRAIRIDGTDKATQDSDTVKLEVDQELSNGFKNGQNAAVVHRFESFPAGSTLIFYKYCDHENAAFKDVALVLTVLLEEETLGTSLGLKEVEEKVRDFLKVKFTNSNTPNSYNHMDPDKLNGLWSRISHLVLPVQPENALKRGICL

[20] = target: Alpha-bungarotoxin (Bungarus multicinctus) (UniProt P60615); test: compounds binding labelled alpha-BTX control protein – biochemical, small-molecule microarray, Alexa647 label, 635/667 nm fluorescence, artefact control for SMM control protein annotation, profiling panel (AID 1117); settings: alpha-BTX-A647 binding fluorescence, higher = more signal
Sequence of Alpha-bungarotoxin (Bungarus multicinctus) (P60615 whole entry, looked up): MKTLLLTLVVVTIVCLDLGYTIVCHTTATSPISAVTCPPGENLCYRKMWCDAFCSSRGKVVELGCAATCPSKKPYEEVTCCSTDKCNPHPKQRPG

Row | Structure (SMILES) | composite z-score [1] | composite z-score [2] | composite z-score [3] | z-score [4] | composite z-score [5] | composite z-score [6] | composite z-score [7] | composite z-score [8] | composite z-score [9] | composite z-score [10] | composite z-score [11] | z-score [12] | composite z-score [13] | composite z-score [14] | composite z-score [15] | composite z-score [16] | composite z-score [17] | composite z-score [18] | composite z-score [19] | composite z-score [20]
1 | CCCC[C@H]1OB(O)C[C@H]2C1=C(COc1ccccc1)C[C@H]1C(=O)N(Cc3ccccc3)C(=O)[C@H]12 | 0.412 | -0.154 | -0.283 | -0.788 (inactive) | 0.509 | 0.103 | -0.248 | 0.581 | 0.193 | 0.78 | 1.38 | -1.72 | 0.377 | 0.324 | -0.774 | -0.176 | -0.0709 | -0.273 | -0.0868 | 1.04
2 | CCOC(=O)C1=CC[C@@H](c2cccc(Cl)c2)N(S(=O)(=O)c2ccc(C)cc2)[C@H]1c1ccc(C#N)cc1 | 1.06 | 0.855 | 0.252 | -0.201 (inactive) | 0.841 | 1.32 | 0.36 | 1.41 | 0.49 | 0.582 | 1.41 | -1.95 | 0.838 | 1.55 | 0.736 | 0.0266 | 0.0638 | 0.978 | 1.32 | 1.39
3 | O=[N+]([O-])c1ccc(C[n+]2ccc(CCCO)cc2)o1 | 0.513 | 0.762 | 0.805 | 0.115 (inactive) | 1.54 | 0.634 | 0.396 | 1.13 | 1.08 | 0.918 | 1.15 | -0.341 | 0.69 | 1.2 | 0.561 | -0.0364 | -0.0035 | -0.278 | 0.261 | 1.47
4 | O=C1OCC=C[C@H]2OC34C=CCN(CCN5CCOCC5)C(=O)[C@H]3N(CCCCCCO)C(=O)[C@@H]4[C@@H]12 (stereo not given in full) | 1.18 | -0.148 | 0.251 | 0.364 (inactive) | -0.231 | -0.162 | -0.0057 | 0.376 | 0.0105 | 1.35 | -0.139 | -0.413 | -0.207 | -0.238 | -0.695 | -0.176 | -0.0904 | 0.0395 | 1.37 | 0.0977
5 | CCCCN1CC=CC23O[C@@H]4/C=C\CCCOC(=O)C4[C@H]2C(=O)N(C(C)CO)[C@@H]3C1=O (stereo not given in full) | 1.62 | -0.292 | -0.305 | -0.577 (inactive) | -0.319 | -0.969 | -0.154 | -0.43 | 0.326 | 0.788 | -0.779 | -0.112 | -0.697 | -0.573 | -0.101 | -0.172 | -0.17 | -0.186 | -0.585 | -0.0491
6 | [N-]=[N+]=NCc1ccccc1C[C@]1(C(=O)NCC(O)CO)COC(c2ccc(OCCCO)cc2)=N1 (stereo not given in full) | 1.08 | 1.22 | 1.5 | 1.1 (inactive) | -0.0207 | -0.493 | -1.13 | 0.324 | -0.372 | 0.462 | 0.912 | -1.84 | -0.645 | 2.44 | 0.911 | 0.188 | -0.0341 | 1.17 | 3.34 | 3.01
7 | O=C1O[C@H](c2ccccc2)[C@H](c2ccccc2)N2[C@H]1[C@@H](C(=O)NC[C@H](O)c1ccccc1)[C@]1(C(=O)Nc3ccc(C#CC4=CCCCC4)cc31)[C@H]2c1ccc(O)cc1 | 1.29 | 0.137 | 0.176 | -2.1 (inactive) | 1.3 | 1.29 | 0.57 | 1.33 | 0.542 | -0.201 | 1.38 | -2.02 | 0.538 | 0.784 | -0.566 | -0.0403 | -0.0146 | 0.0129 | 0.705 | 1.52
8 | CCCNC(=O)[C@@]1(C)c2ccccc2C(=O)N(Cc2cc(F)cc(C(F)(F)F)c2)[C@H]1c1ccc(CO)cc1 | 1.25 | 0.0202 | 0.995 | -0.377 (inactive) | -1.02 | -0.552 | -0.668 | -0.286 | -1.44 | -0.496 | 0.843 | -0.372 | -0.742 | 0.685 | 0.499 | -0.0405 | 0.0469 | 1.03 | 0.296 | -0.0457
9 | CCCC[C@@H]1C[C@H]1[C@@H](NC(=O)c1ccccc1)c1ccccc1 | -0.563 | 0.599 | 0.781 | 0.308 (inactive) | -0.232 | -0.949 | -0.151 | 0.227 | -0.256 | 0.582 | 0.305 | -0.978 | -0.137 | -0.0221 | 0.635 | 0.298 | 0.121 | 2.11 | -0.192 | 0.012
10 | CN(C)CCCCNC(=O)[C@@H]1C[C@@H]2C(=O)N[C@@H](CCCCN)C(=O)N2[C@@H]1c1cccc(OCCO)c1 | 1.9 | 0.123 | 0.74 | -0.239 (inactive) | -0.383 | 0.0265 | -1.22 | -0.795 | -0.988 | 0.0049 | 0.572 | -0.289 | -1.55 | -0.328 | -0.547 | -0.12 | 0.0735 | 0.42 | 0.482 | -0.863
11 | C=CCC(OC(C)=O)[C@@H]1[C@@H](N(Cc2ccc(-c3cccc(C(F)(F)F)c3)o2)C(=O)c2ccc(C)cc2)c2cc(OCCCO)ccc2N1C(=O)c1ccc2ccccc2n1 (stereo not given in full) | 0.273 | -0.164 | 0.253 | 0.168 (inactive) | 0.453 | -0.124 | -0.0487 | 0.483 | 0.381 | 1.4 | -0.172 | -0.462 | 0.435 | -0.619 | -0.253 | -0.0478 | 0.278 | 0.276 | -0.0885 | 1.31
